Reference: PubChem BioAssay (Tox21)
Records with an inconclusive call do not appear. Entries that show only a call come without a potency. Active and inactive are the calls of the source. Unless noted, calls come from the whole dose curve; as a rule, active = well fitted curve in the direction sought with a large enough effect in the repeat runs; inconclusive = weak or mixed curves; inactive = no such curve, though single readings can be large; an effect the other way counts as inactive or inconclusive.

How the values were obtained:
[1] = A CellTox Green Cytotoxicity Assay to monitor cytotoxicity in HepG2 cells - 8 hour (AID 1224890); note: nearly all actives have a fitted effect of over 45% in size
In short: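 HepG2, 600 cells/well premixed w/ CellTox Green; 5 h settle, 37 C/5% CO2; pintool cpd add (DMSO); 37 C, 40 h; fluorescence read at 0, 8, 16, 24, 32, 40 h.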

[2] = qHTS assay to identify small molecule antagonists of the estrogen receptor alpha (ER-alpha) signaling pathway using the BG1 cell line in the presence of 0.1 nM 17-beta-estradiol - cell viability counter screen (AID 1259241); note: nearly all actives have a fitted effect of over 40% in size; note: potency is the fitted concentration of half-maximal effect
In short: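 Following 5 days in phenol red-free medium with charcoal-stripped serum, VM7Luc4E2 cells received test compounds alongside 0.1 nM 17beta-estradiol (final) at 37C for 22 hr. Live cells were then quantified via protease-substrate fluorescence.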

[3] = qHTS assay to identify small molecule antagonists of the androgen receptor (AR) signaling pathway using the MDA cell line in the presence of 0.5 nM R1881 - cell viability counter screen (AID 1259242); note: nearly all actives have a fitted effect of over 45% in size
In short: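 Live-cell protease fluorescence, CellTiter-Fluor, 30 min at 37C. Cells: MDA-kb2, 3,000/well, preincubated 5 hr. Compounds plus 0.5 nM R1881 final, 16 hr, 37C, 0% CO2.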

[4] = qHTS assay to identify small molecule HDAC inhibitors (AID 1259364);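 note: wild-type HCT-116 cells with endogenous class I/II HDAC activity; top concentration of the series differs between compounds; nearly all actives have a fitted effect of over 45% in size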
In short: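 HCT-116 (wild type), 1,500 cells/well, overnight; compound 2 hr 37C 5% CO2; HDAC-Glo I/II reagent 30 min RT; luminescence readout.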

[5] = qHTS assay to identify small molecule HDAC inhibitors - cell viability counter screen (AID 1259365); note: series mostly up to about 92 µM; nearly all actives have a fitted effect of over 50% in size
In short: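 HCT-116 wild-type, overnight attachment; 2hr drug exposure, 37C; CellTiter-Glo luminescent ATP readout after 30min RT.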

[6] = qHTS assay to identify small molecule agonists of the sonic hedgehog signaling (Shh) pathway - cell viability counter screen (AID 1259366); note: nearly all actives have a fitted effect of over 50% in size
In short: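 Compounds in DMSO were pin-transferred onto 3T3 Gli1-Luc cells that had settled 4hr; plates then stood 24hr at 37C and 5% CO2. One hour before the end, CellTiter-Fluor was added and fluorescence recorded.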

[7] = qHTS assay to identify small molecule antagonists of the sonic hedgehog signaling (Shh) pathway - cell viability counter screen (AID 1259367); note: nearly all actives have a fitted effect of over 55% in size; note: potency is the fitted concentration of half-maximal effect
In short: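 Tox21 library chemicals were tested on a Gli1-Luc NIH/3T3 clone (2,000 cells/well) stimulated by conditioned medium; viability was quantified as fluorescence from CellTiter-Fluor reagent added at 23 hr.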

[8] = qHTS assay to identify small molecule agonists of the sonic hedgehog signaling (Shh) pathway (AID 1259368; calls by dose curve;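 note: NIH/3T3-derived 3T3Gli1-Luc cells carrying a stable Gli1-driven firefly luciferase reporter; series mostly up to about 92 µM; nearly all actives have a fitted effect of over 15% in size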)
In short: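 Read-out: firefly luciferase luminescence from a Gli1 response element reporter stably integrated in NIH/3T3-derived 3T3Gli1-Luc cells, measured 30 min at room temperature after reagent addition. Compound exposure lasted 24 hr at 37 C, 5% CO2.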

[9] = qHTS assay to identify small molecule antagonists of the sonic hedgehog signaling (Shh) pathway (AID 1259369; calls by dose curve; note: nearly all actives have a fitted effect of over 45% in size; note: potency is the fitted concentration of half-maximal effect)
In short: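 Luminescence readout: firefly Luc under Gli1 response element in 3T3Gli1-Luc cells (NIH/3T3 clone). Antagonist mode, stimulation by conditioned medium; compound exposure 24hr at 37 C, 5% CO2.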

[10] = biological target: Estrogen receptor beta (Homo sapiens) (UniProt Q92731); assay: qHTS assay to identify small molecule agonists of the estrogen receptor beta (ER-beta) signaling pathway (AID 1259377; active = well fitted activation curve with a large enough effect in the signal ratio in the repeat runs, not every such curve was filed as active; the % refers to the signal ratio)
In short: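 qHTS in ER-beta-UAS-bla HEK293T cells: 6 hr settling, then 16 hr compound at 37C, then LiveBLAzer substrate 2 h at RT before fluorescence reading.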

[11] = biological target: Estrogen receptor beta (Homo sapiens) (UniProt Q92731); assay: qHTS assay to identify small molecule antagonists of the estrogen receptor beta (ER-beta) signaling pathway (AID 1259378; active = well fitted inhibition curve with a large enough effect in the signal ratio in the repeat runs, not every such curve was filed as active; the % refers to the signal ratio; note: potency is the fitted concentration of half-maximal effect)
In short: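 ER-beta-UAS-bla HEK293T cells in 2% charcoal-stripped FBS medium treated with compound plus 1nM final 17-beta-estradiol for 16 hr at 37C. Beta-lactamase reporter read by FRET substrate fluorescence after 2 hours at room temperature.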

[12] = qHTS assay to identify small molecule agonists of the androgen receptor (AR) signaling pathway in the presence of an antagonist - cell viability counter screen (AID 1259379); note: nearly all actives have a fitted effect of over 25% in size; note: potency is the fitted concentration of half-maximal effect
In short: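 Viability counter screen: CellTiter-Fluor fluorescence, measured in the same wells as the luciferase read-out. MDA-kb2 cells, 3,000/well, with nilutamide at 3.0uM final and compounds at 15 concentrations, 16 hr at 37C, 0% CO2.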

[13] = qHTS assay to identify small molecule agonists of the estrogen receptor beta (ER-beta) signaling pathway - cell viability counter screen (AID 1259380); note: nearly all actives have a fitted effect of over 30% in size; note: potency is the fitted concentration of half-maximal effect
In short: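 Luminescence read-out (CellTiter-Glo, 30 min, room temp) taken in the same wells as the beta-lactamase reporter assay; ER-beta-UAS-bla HEK293T cells exposed to DMSO-dissolved compounds for 16 hr at 37C in 2% charcoal-stripped FBS medium.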

[14] = qHTS assay to identify small molecule antagonists of the estrogen receptor beta (ER-beta) signaling pathway - cell viability counter screen (AID 1259382); note: series mostly up to about 92 µM; nearly all actives have a fitted effect of over 55% in size
In short: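 Luminescent ATP read-out (CellTiter-Glo, 30 min, RT) taken in the same wells as the bla reporter assay. HEK293T ER-beta-UAS-bla cells in 2% charcoal-stripped FBS were exposed to compounds with 1nM E2 for 16 hr at 37C.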

[15] = biological target: Estrogen receptor (Homo sapiens) (UniProt P03372); assay: qHTS assay to identify small molecule agonists of the estrogen receptor alpha (ER-alpha) signaling pathway in the presence of an antagonist (AID 1259383; calls by dose curve; note: top concentration of the series differs between compounds; nearly all actives have a fitted effect of over 15% in size)
In short: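 Luciferase luminescence (ONE-Glo, 30min at room temperature) measured in VM7Luc4E2 cells after 22hr compound exposure at 15 concentrations, with 10.0nM ICI-182,780 final present; cells express endogenous ER-alpha and carry four EREs upstream of luciferase.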

[16] = qHTS assay to identify small molecule agonists or antagonists of the thyroid stimulating hormone receptor (TSHR) signaling pathway - wild type cell line counter screen (AID 1259384; calls by dose curve)
In short: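 Wild-type Hek293 cells, 800/well, 18 h at 37C, then compound with Ro20-1724 for 30 min RT. cAMP by HTRF (cAMP-d2/anti-cAMP cryptate), 1 h RT, fluorescence read. 15 concentrations, triplicates.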

[17] = qHTS assay to identify small molecule phospholipidosis (PLD) inducers (AID 1259344; active = well fitted curve in the direction sought with a large enough effect; an effect the other way counts as inactive or inconclusive)
In short: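 Image-based: LipidTOX Red pit count/intensity per well and per cell; HepG2, 24 h compound at 37 C, PFA fixation, Hoechst counterstain.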

[18] = biological target: Androgen receptor (Homo sapiens) (UniProt P10275); assay: qHTS assay to identify small molecule antagonists of the androgen receptor (AR) signaling pathway using the MDA cell line in the presence of 0.5 nM R1881 (AID 1259243); note: nearly all actives have a fitted effect of over 50% in size; note: potency is the fitted concentration of half-maximal effect
In short: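 MDA-kb2, MMTV-luc (AR/GR elements); 3,000 cells/well; cpd + 0.5 nM R1881 final; 16 hr 37C, 0% CO2; ONE-Glo 30 min RT; luminescence.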

[19] = biological target: Estrogen receptor (Homo sapiens) (UniProt P03372); assay: qHTS assay to identify small molecule antagonists of the estrogen receptor alpha (ER-alpha) signaling pathway using the BG1 cell line in the presence of 0.1 nM 17-beta-estradiol (AID 1259244); note: nearly all actives have a fitted effect of over 50% in size; note: potency is the fitted concentration of half-maximal effect
In short: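 Luminescence after ONE-Glo (30 min, room temperature) measured ERE-luciferase activity in VM7Luc4E2 cells treated 22 h with compound and 0.1 nM final 17beta-estradiol as stimulator.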

Androgen receptor (Homo sapiens), sequence (P10275 whole entry, looked up): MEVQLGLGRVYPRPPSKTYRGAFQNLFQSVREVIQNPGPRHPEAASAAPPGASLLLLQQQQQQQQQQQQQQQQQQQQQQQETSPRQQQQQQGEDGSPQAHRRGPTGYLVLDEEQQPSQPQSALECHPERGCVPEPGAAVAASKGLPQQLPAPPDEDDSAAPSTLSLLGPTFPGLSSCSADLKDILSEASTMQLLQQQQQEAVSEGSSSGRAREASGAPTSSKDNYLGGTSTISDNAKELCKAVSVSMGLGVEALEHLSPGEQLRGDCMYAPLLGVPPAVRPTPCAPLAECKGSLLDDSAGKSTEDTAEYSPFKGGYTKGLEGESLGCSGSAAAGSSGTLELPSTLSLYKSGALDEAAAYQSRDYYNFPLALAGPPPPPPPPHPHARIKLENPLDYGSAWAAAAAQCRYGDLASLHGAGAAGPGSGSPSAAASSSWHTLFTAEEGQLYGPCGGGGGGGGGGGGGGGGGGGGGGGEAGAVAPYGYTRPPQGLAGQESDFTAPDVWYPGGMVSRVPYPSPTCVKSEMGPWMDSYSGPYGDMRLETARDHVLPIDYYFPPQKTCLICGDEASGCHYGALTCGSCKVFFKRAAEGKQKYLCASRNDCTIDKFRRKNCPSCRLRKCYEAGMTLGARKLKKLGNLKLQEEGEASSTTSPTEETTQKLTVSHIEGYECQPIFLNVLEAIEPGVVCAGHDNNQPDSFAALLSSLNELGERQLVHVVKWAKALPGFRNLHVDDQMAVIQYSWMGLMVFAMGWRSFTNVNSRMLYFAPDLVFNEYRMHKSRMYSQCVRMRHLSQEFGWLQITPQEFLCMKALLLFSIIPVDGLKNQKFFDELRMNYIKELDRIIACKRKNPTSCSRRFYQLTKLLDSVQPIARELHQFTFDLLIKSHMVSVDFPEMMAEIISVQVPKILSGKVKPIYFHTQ
Estrogen receptor beta (Homo sapiens), sequence (Q92731 whole entry, looked up): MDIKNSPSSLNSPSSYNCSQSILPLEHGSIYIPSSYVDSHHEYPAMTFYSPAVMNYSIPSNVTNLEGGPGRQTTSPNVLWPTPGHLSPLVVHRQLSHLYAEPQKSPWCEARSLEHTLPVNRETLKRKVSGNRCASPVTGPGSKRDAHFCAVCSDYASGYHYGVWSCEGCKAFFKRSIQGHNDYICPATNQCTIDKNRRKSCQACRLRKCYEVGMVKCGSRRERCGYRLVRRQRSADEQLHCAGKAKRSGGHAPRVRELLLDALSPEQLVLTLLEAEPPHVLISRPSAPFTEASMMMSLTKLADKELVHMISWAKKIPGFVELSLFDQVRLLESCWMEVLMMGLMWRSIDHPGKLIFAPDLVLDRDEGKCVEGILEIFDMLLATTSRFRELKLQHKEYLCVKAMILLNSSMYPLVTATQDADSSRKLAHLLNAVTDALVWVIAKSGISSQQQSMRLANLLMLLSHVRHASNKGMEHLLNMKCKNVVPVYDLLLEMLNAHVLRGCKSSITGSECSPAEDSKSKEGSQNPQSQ
Estrogen receptor (Homo sapiens), sequence (P03372 whole entry, looked up): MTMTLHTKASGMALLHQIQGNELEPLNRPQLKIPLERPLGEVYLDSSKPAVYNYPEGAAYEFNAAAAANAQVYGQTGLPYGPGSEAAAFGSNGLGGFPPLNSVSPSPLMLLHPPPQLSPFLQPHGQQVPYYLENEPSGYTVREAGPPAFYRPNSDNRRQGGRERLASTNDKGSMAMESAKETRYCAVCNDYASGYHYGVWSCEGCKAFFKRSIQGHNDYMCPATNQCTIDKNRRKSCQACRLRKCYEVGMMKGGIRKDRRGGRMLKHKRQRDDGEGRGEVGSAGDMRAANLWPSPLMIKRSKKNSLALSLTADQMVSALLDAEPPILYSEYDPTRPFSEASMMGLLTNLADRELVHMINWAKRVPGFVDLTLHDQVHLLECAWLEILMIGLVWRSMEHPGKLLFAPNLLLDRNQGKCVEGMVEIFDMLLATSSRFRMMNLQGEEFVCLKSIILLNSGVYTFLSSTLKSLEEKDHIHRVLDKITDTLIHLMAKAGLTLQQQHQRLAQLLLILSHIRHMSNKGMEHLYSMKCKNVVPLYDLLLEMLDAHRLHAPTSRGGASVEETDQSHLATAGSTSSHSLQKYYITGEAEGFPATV

Structure (SMILES) | Potency [1] | Potency [2] | Potency [3] | Potency [4] | Potency [5] | Potency [6] | Potency [7] | Potency [8] | Potency [9] | Potency [10] | Potency [11] | Potency [12] | Potency [13] | Potency [14] | Potency [15] | outcome [16] | Potency [17] | Potency [18] | Potency [19]
C=CC(C)(CCC=C(C)C)OC(=O)CC(C)C (centres undefined) | inactive | inactive | inactive | inactive | inactive | inactive | inactive | inactive | inactive | inactive | inactive | inactive | inactive | inactive | inactive | inactive | – | – | –
COc1ccc(OC(=O)N(CC(=O)O)Cc2ccc(OCCc3nc(-c4ccccc4)oc3C)cc2)cc1 | inactive | inactive | inactive | inactive | inactive | – | inactive | – | inactive | – | 23.7 µM (active) | inactive | 16.8 µM (active) | inactive | inactive | inactive | – | – | –
O=C(O)c1ccc(OCCCOc2ccc(C(=O)O)cc2)cc1 | inactive | inactive | – | inactive | inactive | inactive | inactive | inactive | inactive | – | inactive | inactive | inactive | inactive | – | inactive | inactive | – | –
N#CCc1ccc(Cl)cc1Cl | inactive | inactive | inactive | inactive | – | inactive | inactive | – | inactive | – | – | inactive | inactive | inactive | inactive | inactive | – | – | –
C[C@@H](O)[C@H]1C(=O)N2C(C(=O)O)=C([C@H]3CCCO3)S[C@H]12 | inactive | inactive | – | inactive | inactive | inactive | inactive | inactive | inactive | inactive | inactive | inactive | inactive | inactive | inactive | – | inactive | inactive | inactive
CCCCCCCCCCC(=O)O | inactive | inactive | – | inactive | inactive | inactive | inactive | inactive | – | inactive | – | inactive | – | inactive | inactive | inactive | – | – | inactive
CNC(=O)c1cnn(-c2nc(N)c3ncn([C@@H]4O[C@H](CO)[C@@H](O)[C@H]4O)c3n2)c1 | inactive | inactive | – | inactive | inactive | inactive | inactive | inactive | inactive | – | – | inactive | inactive | inactive | inactive | inactive | – | – | inactive
Nc1nnc(-c2ccc([N+](=O)[O-])o2)o1 | inactive | 61.1 µM (active) | – | inactive | – | – | 27.3 µM (active) | inactive | inactive | inactive | – | 54.5 µM (active) | – | inactive | inactive | inactive | – | – | 54.5 µM (active)
O=C1Cc2cc(Cl)ccc2N1 | inactive | inactive | – | inactive | – | inactive | inactive | inactive | inactive | inactive | – | inactive | inactive | inactive | inactive | – | – | inactive | –
CCC(OCCCOC)OC(C)=O (centres undefined) | inactive | inactive | inactive | inactive | – | – | inactive | inactive | inactive | inactive | – | inactive | inactive | inactive | – | inactive | – | – | –
CCCCCCCCOc1ccc(C(=O)O)cc1 | inactive | inactive | inactive | – | inactive | – | inactive | – | inactive | inactive | – | inactive | – | inactive | – | – | – | – | –
NNC(=O)CP(=O)(c1ccccc1)c1ccccc1 | inactive | inactive | – | inactive | inactive | inactive | inactive | inactive | inactive | inactive | inactive | inactive | – | inactive | – | inactive | inactive | – | –
Cc1ccc(Cl)c(Nc2ccccc2C(=O)O)c1Cl | inactive | inactive | – | inactive | inactive | inactive | inactive | inactive | inactive | – | – | inactive | – | – | inactive | – | inactive | – | inactive
CC(C)C[C@H](NC(=O)[C@H](CCc1ccccc1)NC(=O)CN1CCOCC1)C(=O)N[C@@H](Cc1ccccc1)C(=O)N[C@@H](CC(C)C)C(=O)[C@@]1(C)CO1 | inactive | inactive | – | inactive | inactive | inactive | inactive | – | 0.0119 µM (active) | – | – | 1.19 µM (active) | 0.266 µM (active) | – | inactive | inactive | inactive | – | 0.168 µM (active)
CC1(C)O[C@@H]2C[C@H]3[C@@H]4C[C@H](F)C5=CC(=O)C=C[C@]5(C)[C@H]4[C@@H](O)C[C@]3(C)[C@]2(C(=O)CO)O1 | inactive | inactive | – | inactive | inactive | inactive | inactive | inactive | inactive | inactive | inactive | inactive | inactive | inactive | inactive | inactive | inactive | – | inactive
CC(C)=CCC1C(=O)N(c2ccccc2)N(c2ccccc2)C1=O | inactive | inactive | – | inactive | inactive | inactive | inactive | inactive | inactive | inactive | – | inactive | inactive | inactive | inactive | inactive | inactive | – | inactive
CCOc1ccc(Cc2nccc3cc(OCC)c(OCC)cc23)cc1OCC | inactive | inactive | – | inactive | inactive | – | inactive | inactive | – | inactive | – | 29.8 µM (active) | inactive | inactive | inactive | inactive | inactive | 10.6 µM (active) | 8.41 µM (active)
CCCC(C(=O)OCCN(CC)CC)(c1ccccc1)c1ccccc1 | inactive | inactive | – | inactive | inactive | – | inactive | inactive | – | inactive | inactive | – | 29.8 µM (active) | – | inactive | inactive | – | – | inactive
